Many of the other results were omitted from the sample, so hits are more common in it than they were.
Chlamy TAG = increases triacylglycerol in Chlamydomonas reinhardtii; Chlamydomonas reinhardtii TAG, Nile Red fluorescence, 72 h; calls only at 10 µM (by protocol); actives 0.84% (n = 44,000); AID 1159537; call rule not given here;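 note: hits raise Nile Red signal meaning more stored TAG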
Of the large screens only hits and unclear results are named; the others gave an inactive call.

COc1ccc(N2C(=O)CC(Sc3nc4ccccc4c(=O)n3-c3ccccc3)C2=O)cc1 (stereo unspecified)	none
N#CCN(CC#N)C(=O)c1cccc(Cl)c1	none
CCOc1cccc(OCCN2CCOCC2)c1	none
O=C(Nc1ccccc1C(=O)NCc1ccccc1)c1ccc([N+](=O)[O-])cc1	Chlamy TAG active
COc1ccc(N(C(C)C(=O)N2CCCCCC2)S(C)(=O)=O)cc1 (stereo unspecified)	none
COc1ccccc1Cn1c(C(C)O)nc2ccccc21 (stereo unspecified)	Chlamy TAG active
Cc1nnc(NCc2ccccc2)[nH]c1=O	none
Cc1ccc(C)c(N2CCN(CC3CC4C=CC3C4)CC2)c1 (stereo unspecified)	Chlamy TAG active
Cc1ccc(C(=O)Nc2ccc3oc(-c4ccncc4)nc3c2)cc1C	Chlamy TAG active
O=C(Cc1ccccc1)Nc1ccc2oc(-c3ccccc3F)nc2c1	none
C(=C\c1ccccc1)/CN1CCN(C2C3CC4CC(C3)CC2C4)CC1 (stereo unspecified)	Chlamy TAG active
CC(C)(C)c1ccc(C(=O)Nc2cccc(C(=O)O)c2)o1	none
O=C(C1c2ccccc2Oc2ccccc21)N1CCCC1	none
COc1ccccc1N1CCN(Cc2cc(Br)c(O)c(OC)c2)CC1	none
CCN(c1ccccc1)S(=O)(=O)c1ccc([N+](=O)[O-])cc1	none
Cc1cc([N+](=O)[O-])ccc1NCc1ccc(F)c(F)c1	none
CCOc1ccc(NC(=O)CSCc2ccccc2Cl)cc1	none
COc1ccc(Nc2nc(N)nc(CN(C)C3CCCCC3)n2)cc1	none
O=C1C2C(C(=O)N1c1nccs1)C1C=CC2C12CC2 (stereo unspecified)	none
O=C(Nc1ccc([N+](=O)[O-])cc1)c1ccccc1Cl	Chlamy TAG active
CCc1nnc(NC(=O)c2cc(OC)c(OC)c(OC)c2)s1	none
O=C(COc1ccc(Cl)cc1)N1CCN(c2cccc(Cl)c2)CC1	none
CC(O)c1nc2ccccc2n1Cc1ccccc1Cl (stereo unspecified)	none
CCc1ccc(OCC(=O)NCCc2ccc(OC)cc2)cc1	none
O=[N+]([O-])c1ccc(OCCCN2CCCC2)cc1	none
CCc1cccc(NC(=O)c2ccc(C)o2)c1	none
Clc1ccccc1-c1nnc(-c2ccccc2Cl)o1	none
Cc1ccc([N+](=O)[O-])cc1NS(=O)(=O)c1ccc(F)cc1	none
Cc1[nH]nc(Nc2cccc(Cl)c2)c1[N+](=O)[O-]	none
O=c1cc(C(Cl)(Cl)Cl)oc2ccc(Cl)cc12	none
CCC1CCCCN1C(=O)c1cccc([N+](=O)[O-])c1C (stereo unspecified)	none
CC(C)CC1C(C#N)=C(N)OC2=C1C(=O)CC(C)(C)C2 (stereo unspecified)	none
CC(C)NC(=O)c1ccccc1NC(=O)c1ccc(F)cc1	none
O=C(Nc1nc2c(s1)CCCC2)c1cccc(Cl)c1	none
O=C(O)CC(=O)NC12CC3CC(CC(C3)C1)C2	none
Brc1ccc2ncnc(N3CCN(Cc4ccccc4)CC3)c2c1	Chlamy TAG active
Cc1cc(C)c(S(=O)(=O)N2CCN(C)CC2)cc1C	none
CCN1CCC(N2CCN(c3ccc(Cl)cc3)CC2)CC1	Chlamy TAG active
O=C(Nc1ccc(Cc2ccncc2)cc1)c1ccc([N+](=O)[O-])cc1Cl	Chlamy TAG active
O=C(Nc1ccccc1O)c1ccc([N+](=O)[O-])cc1	none
Cc1c(C(=O)Nc2ccc(N3CCCC3)cc2)cccc1[N+](=O)[O-]	none
c1coc(CN2CCN(C3CCCCCC3)CC2)c1	Chlamy TAG active
COc1cccc(OC)c1C(=O)Nc1ccc([N+](=O)[O-])cc1	none
O=C(Nc1ccc(-c2nc3ccccc3o2)c(O)c1)c1ccccc1F	none
O=C(NC1CCCCCC1)c1ccc([N+](=O)[O-])cc1Cl	none
COc1ccc(CN2CCCCCC2)cc1OC	none
C=C(C)CN(CC)C1CCN(Cc2ccccc2)CC1	none
CCCN1C(=O)c2ccc(C(=O)c3ccc(C(=O)O)cc3)cc2C1=O	none
COc1cc(CN(C)C(c2ccccc2)c2nnnn2-c2ccccc2C)cc2c1OCO2 (stereo unspecified)	none
CCOc1ccccc1N1CCN(C(=O)C2CCN(CC3CCCCC3)CC2)CC1	none
CCOc1ccc(N(C(C)C(=O)NCc2ccccc2OC)S(C)(=O)=O)cc1 (stereo unspecified)	none
COc1ccccc1N1CCN(C2CCN(Cc3cccc(C)c3)CC2)CC1	Chlamy TAG active
CC(=O)N1CCN(C2CCC(C)CC2)CC1 (stereo unspecified)	none
CC1CCCN(C2CCN(Cc3ccccc3)CC2)C1 (stereo unspecified)	none
Cc1cccc(Cn2c(C(C)O)nc3ccccc32)c1 (stereo unspecified)	none
O=[N+]([O-])c1ccc(CN2CCC(N3CCCCC3)CC2)cc1	none
Cc1ccccc1Cn1c(=N)n(CC(=O)O)c2ccccc21	none
Cc1ccc(NC(=O)CSc2nnn(-c3ccc(C(N)=O)cc3)n2)cc1C	none
CCCc1cc(=O)[nH]c(SCC(=O)Nc2ccc(S(=O)(=O)Nc3nccc(C)n3)cc2)n1	none
C/C(=C\c1ccccc1)CN(C)C1CCN(C)CC1	none
COc1ccccc1N1CCN(C2CCN(Cc3ccc(Br)cc3)CC2)CC1	none
CC1CCN(C2CC(=O)N(c3ccc(S(=O)(=O)N4CCOCC4)cc3)C2=O)CC1 (stereo unspecified)	none
COc1cccc(C(=O)NN2CCCCC2)c1OC	none
CC(C)Oc1ccccc1/C=C/c1nc(O)c([N+](=O)[O-])c(=O)[nH]1	none
COc1cccc(C(=O)Nc2ccc3oc(-c4ccc(F)cc4)nc3c2)c1	none
COc1cc(C(=O)Nc2nc3c(s2)CCCC3)cc(OC)c1OC	Chlamy TAG active
C/C=C(\C)CN(C)CCN(C)C	none

Bioassay records: PubChem BioAssay, DiRusso Lab, Biochemistry Department, University of Nebraska
